From PubChem BioAssay
Where “and” joins values, the source holds several entries; their conditions need not be identical. Identical values can stand only once. For some of these results: Potency and affinity values are given separately. Some compounds were tested as several samples or in several runs, with calls that do not always agree. Calls of active or inactive are those of the source. Where a call stands in place of a potency, no number is given. Unless noted, no rule for the calls is given here.

Key:
[1] = antimalarial activity against Dd2 strain (AID 2302;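 active = growth inhibition above 50% at the single 2 µM test dose, taken to imply half-maximal potency below 2 µM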); conditions: P. falciparum Dd2 in RBCs, LDH growth readout, 72 h; at 2 µM; stronger effect = higher value
[2] = HepG2 cytotoxicity, primary screen, cytotoxicity control for P. falciparum antimalarial project, cell-based, ATP luminescence (AID 2303;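 active = inhibition above 50%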); conditions: HepG2 viability, 24-48 h, at 10 µM, stronger effect = higher value
[3] = target: L-lactate dehydrogenase (Plasmodium falciparum (isolate CDC / Honduras)) (UniProt Q27743); experiment: PfLDH activity inhibition – cell lysate, 3D7 strain, counter-screen for P. falciparum growth inhibition project (AID 2304); conditions: P. falciparum 3D7 crude extract, LDH APAD/NBT absorbance; at 2 µM; stronger effect = higher value
Chain of L-lactate dehydrogenase (Plasmodium falciparum (isolate CDC / Honduras)) (Q27743 whole entry, looked up): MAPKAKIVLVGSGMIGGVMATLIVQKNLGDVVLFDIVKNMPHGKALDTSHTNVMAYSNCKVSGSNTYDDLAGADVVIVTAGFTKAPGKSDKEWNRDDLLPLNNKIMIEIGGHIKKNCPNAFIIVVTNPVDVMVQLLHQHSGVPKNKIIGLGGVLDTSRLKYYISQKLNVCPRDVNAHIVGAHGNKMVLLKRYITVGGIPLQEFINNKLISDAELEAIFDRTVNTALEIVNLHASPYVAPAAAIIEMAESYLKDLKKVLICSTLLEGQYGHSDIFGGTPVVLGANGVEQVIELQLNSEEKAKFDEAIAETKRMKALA

[4] = inhibition of 3D7 malaria parasite growth – strain 3D7 (AID 2306); conditions: P. falciparum 3D7 erythrocytic growth, LDH absorbance, 72 h; at 2 µM; stronger effect = higher value
[5] = target: Calcium-dependent protein kinase 1 (Plasmodium falciparum (isolate 3D7)) (UniProt P62344); experiment: PfCDPK1 kinase inhibitors, biochemical, TCAMS library (AID 1159585; cut-off not given, nearly all actives have IC50 up to about 0.98 µM;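 also: inhibitors leave more ATP so luminescence rises with inhibition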); conditions: recombinant PfCDPK1, Kinase-Glo ATP depletion luminescence
Chain of Calcium-dependent protein kinase 1 (Plasmodium falciparum (isolate 3D7)) (P62344 whole entry, looked up): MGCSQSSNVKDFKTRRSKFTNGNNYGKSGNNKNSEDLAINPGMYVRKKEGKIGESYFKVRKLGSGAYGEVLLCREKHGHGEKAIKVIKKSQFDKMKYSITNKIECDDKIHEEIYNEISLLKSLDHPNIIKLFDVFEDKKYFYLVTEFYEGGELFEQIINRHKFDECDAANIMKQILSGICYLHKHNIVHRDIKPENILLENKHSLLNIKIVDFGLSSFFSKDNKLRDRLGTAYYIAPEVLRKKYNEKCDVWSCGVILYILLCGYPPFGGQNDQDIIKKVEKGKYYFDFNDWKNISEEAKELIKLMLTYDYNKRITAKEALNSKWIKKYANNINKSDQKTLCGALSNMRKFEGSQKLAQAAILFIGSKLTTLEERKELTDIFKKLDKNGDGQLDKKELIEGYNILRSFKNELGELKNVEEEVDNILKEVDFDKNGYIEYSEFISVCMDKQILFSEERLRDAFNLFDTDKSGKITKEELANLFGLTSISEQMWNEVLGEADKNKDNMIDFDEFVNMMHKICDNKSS

[6] = target: Plasmodium falciparum protein kinase 6 (PK6, PF3D7_1337100) (UniProt Q8IDW1); experiment: PfPK6 kinase inhibitors, biochemical, TCAMS library (AID 1159586); conditions: recombinant PfPK6, Kinase-Glo ATP depletion luminescence
Chain of Plasmodium falciparum protein kinase 6 (PK6, PF3D7_1337100) (Q8IDW1 1-305): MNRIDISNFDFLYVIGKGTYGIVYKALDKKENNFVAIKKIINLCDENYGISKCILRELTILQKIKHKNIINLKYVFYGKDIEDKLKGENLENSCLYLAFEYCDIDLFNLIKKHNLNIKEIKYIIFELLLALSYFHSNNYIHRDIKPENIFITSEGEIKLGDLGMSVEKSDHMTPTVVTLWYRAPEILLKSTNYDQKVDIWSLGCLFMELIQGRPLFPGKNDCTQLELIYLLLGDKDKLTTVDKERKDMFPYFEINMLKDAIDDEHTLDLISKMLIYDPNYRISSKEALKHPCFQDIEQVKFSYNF

[7] = target: Protein kinase 7 (PK7), Plasmodium falciparum 3D7 (PF3D7_0213400) (UniProt Q7YTF7); experiment: inhibition of Plasmodium PK7 catalytic activity – biochemical, TCAMS antimalarial set, Kinase-Glo luminescence (AID 1159587); conditions: recombinant PfPK7, Kinase-Glo ATP depletion luminescence
Chain of Protein kinase 7 (PK7), Plasmodium falciparum 3D7 (PF3D7_0213400) (Q7YTF7 1-343): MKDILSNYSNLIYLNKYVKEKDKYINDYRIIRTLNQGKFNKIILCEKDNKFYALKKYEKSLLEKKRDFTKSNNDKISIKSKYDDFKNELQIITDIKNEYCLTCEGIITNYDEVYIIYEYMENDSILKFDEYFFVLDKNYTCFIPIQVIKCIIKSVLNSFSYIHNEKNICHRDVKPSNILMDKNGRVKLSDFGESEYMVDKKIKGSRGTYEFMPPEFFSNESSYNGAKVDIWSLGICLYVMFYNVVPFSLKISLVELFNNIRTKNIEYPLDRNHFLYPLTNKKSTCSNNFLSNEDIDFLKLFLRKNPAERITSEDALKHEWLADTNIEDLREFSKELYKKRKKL

[8] = target: Calcium-dependent protein kinase 4 (Plasmodium falciparum (isolate 3D7)) (UniProt Q8IBS5); experiment: PfCDPK4 kinase inhibitors, biochemical, TCAMS library (AID 1159588; cut-off not given, nearly all actives have IC50 up to about 0.91 µM); conditions: recombinant PfCDPK4, Kinase-Glo ATP depletion luminescence
Chain of Calcium-dependent protein kinase 4 (Plasmodium falciparum (isolate 3D7)) (Q8IBS5 whole entry, looked up): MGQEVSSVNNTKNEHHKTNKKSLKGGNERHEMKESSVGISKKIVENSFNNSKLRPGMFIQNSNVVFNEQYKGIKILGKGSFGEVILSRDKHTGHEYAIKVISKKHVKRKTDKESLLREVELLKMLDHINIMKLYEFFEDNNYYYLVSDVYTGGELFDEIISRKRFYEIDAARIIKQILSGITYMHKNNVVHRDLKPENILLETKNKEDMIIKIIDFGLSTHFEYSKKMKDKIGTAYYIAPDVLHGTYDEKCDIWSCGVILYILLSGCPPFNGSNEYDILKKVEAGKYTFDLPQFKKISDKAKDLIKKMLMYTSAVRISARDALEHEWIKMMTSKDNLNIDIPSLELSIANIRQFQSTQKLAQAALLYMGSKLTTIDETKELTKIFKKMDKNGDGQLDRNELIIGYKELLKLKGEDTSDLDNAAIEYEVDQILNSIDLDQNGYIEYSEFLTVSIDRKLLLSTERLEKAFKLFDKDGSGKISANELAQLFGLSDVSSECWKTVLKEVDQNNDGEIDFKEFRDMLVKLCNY

Compound | growth inhibition [1] | inhibition [2] | inhibition [3] | growth inhibition [4] | outcome [5] | outcome [6] | outcome [7] | outcome [8]
Cc1cc(NCCC(=O)NCCc2ccccc2)nc(NCCc2ccc(F)cc2)n1 | 7% (inactive) | 0% (inactive) | -1% (inactive) | 92% (active) | inactive | inactive | inactive | inactive
CC(C)CNCc1cccc(-c2cccc(CNCCCN3CCN(C)CC3)c2)c1 | 7% (inactive) | 5% (inactive) | 1% (inactive) | 88% (active) | inactive | inactive | inactive | inactive
Cc1sc2ccc(Cl)cc2c1S(=O)(=O)Nc1ccc2nccc(N3C[C@@H](C)N[C@@H](C)C3)c2c1 | 100% (active) | 17% (inactive) | 0% (inactive) | 100% (active) | inactive | inactive | inactive | inactive
O=C(/C=C/c1ccc(Cl)c(Cl)c1)NC1CCN(Cc2ccc(O)cc2)CC1 | 43% (inactive) | -1% (inactive) | 3% (inactive) | 103% (active) | inactive | inactive | inactive | inactive
CC(C)(C)c1ccc(N2C(N)=NC(N)=NC2(C)C)cc1 | -2% (inactive) | 27% (inactive) | -2% (inactive) | 93% (active) | inactive | inactive | inactive | inactive
COc1ccc(NC(=O)C2CCN(CCCCCNC(=O)/C=C/c3ccc(Cl)c(Cl)c3)CC2)cc1 | -4% (inactive) | 26% (inactive) | 6% (inactive) | 98% (active) | inactive | inactive | inactive | inactive
COc1ccc(-c2cccc(NC(=O)c3cccc(Cl)c3)c2)cc1CN1CCNCC1 | 52% (active) | 29% (inactive) | 9% (inactive) | 101% (active) | inactive | inactive | inactive | inactive
CN1CCC(NCc2cccc(-c3cccc(-c4nc5ccc(C(F)(F)F)cc5[nH]4)c3)c2)CC1 | 101% (active) | 35% (inactive) | -1% (inactive) | 101% (active) | inactive | inactive | inactive | inactive
COc1cccc(NC(=O)c2ccc(NCCCN3CC(C)CC(C)C3)c([N+](=O)[O-])c2)c1 (stereo not given) | 68% (active) | 14% (inactive) | -4% (inactive) | 100% (active) | inactive | inactive | inactive | inactive
CCCn1c(Sc2ccc(C#N)c([N+](=O)[O-])c2)nnc1-c1cc(OC)cc(OC)c1 | 79% (active) | 24% (inactive) | 6% (inactive) | 98% (active) | inactive | inactive | inactive | inactive
Oc1ccccc1CN(CCCN(Cc1ccccn1)Cc1ccccc1O)Cc1ccccn1 | 92% (active) | 64% (active) | 3% (inactive) | 92% (active) | inactive | inactive | inactive | inactive
c1ccc(Oc2ccc(Nc3ccnc4cc(-c5ccc(CN6CCOCC6)o5)ccc34)cc2)nc1 | 73% (active) | 5% (inactive) | 0% (inactive) | 92% (active) | inactive | inactive | inactive | inactive
Cc1ccc(NC(=O)NCCCCCN2CCC(c3c[nH]c4ccccc34)CC2)cc1I | 5% (inactive) | 96% (active) | 6% (inactive) | 94% (active) | inactive | inactive | inactive | inactive
Cn1nccc1C(=O)NCCNCc1ccc(-c2ccc(-c3nc4ccc(C(F)(F)F)cc4[nH]3)cc2)cc1 | 99% (active) | 35% (inactive) | -2% (inactive) | 100% (active) | inactive | inactive | inactive | inactive
O=C(Nc1cc(Cl)ccc1O)c1ccc(Oc2ccc(C(=O)Nc3cc(Cl)ccc3O)cc2)cc1 | 91% (active) | 32% (inactive) | -3% (inactive) | 97% (active) | inactive | inactive | inactive | inactive
Cc1cc(NCC2CCN(CC3CCCCC3)C2)nc(Nc2ccc(Br)cc2)n1 (stereo not given) | 78% (active) | -2% (inactive) | 0% (inactive) | 101% (active) | inactive | inactive | inactive | inactive
COc1ccccc1N1CCN(Cc2cc(C(C)C)c(C)cc2O)CC1 | 98% (active) | 7% (inactive) | 2% (inactive) | 97% (active) | inactive | inactive | inactive | inactive
COc1ccc(NC(=O)C2c3ccccc3C(=O)N(CC(C)C)C2c2cccs2)cc1OC (stereo not given) | 98% (active) | 6% (inactive) | 3% (inactive) | 100% (active) | inactive | inactive | inactive | inactive
NC1=NC(c2ccccc2)(c2cccc(O)c2)C(=O)N1CCCc1ccccc1 (stereo not given) | 38% (inactive) and 93% (active) | -2% (inactive) | -2% (inactive) and 4% (inactive) | 85% (active) and 98% (active) | inactive | inactive | inactive | inactive
c1ccc(COc2ccc(C3CCCCC3)cc2)nc1 | 1% (inactive) | 0% (inactive) | 0% (inactive) | 99% (active) | inactive | inactive | inactive | inactive
